High-throughput results deposited in PubChem BioAssay by National Center for Advancing Translational Sciences (NCATS).
The list is not random: actives were taken first. Their share in the collection is about 1.5%.
Akt phos inh – inhibitors of Akt phosphorylation; Neuro2A IGF-stimulated pAkt S473 HTRF, 20 min; active compounds read low; activity change, % for hits at 50 µM; hit rate 0.32% among 360,000; in the data active means activity change below about -80%; inconclusive means mostly about -51% to -80%
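Neuro2A cells (4,500/well, DMEM with 0.5% FBS) were treated with compound at a single 50 µM final concentration, stimulated with 6 nM IGF for 20 min at 37 °C, and lysed. Phospho-Akt Ser473 was read by HTRF as 665/615 ratio ×10^4.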
BRCA1 expr up – increases BRCA1 expression; MCF7-BRCA1-FFLuc reporter, luminescence, 48 h; response scale: scaled: vehicle 0%, 10 µM genistein 100%; AID 624202; hit rate 1.1% among 380,000; Potency, µM (doses to about 46.1 µM), hits mostly activators; further: nearly all actives have a fitted effect of over 80% in size
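48 h compound treatment of MCF7-BRCA1-FFLuc cells (phenol-red free MEM, 37 °C), then 15 min with luciferase substrate and luminescence imaging.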
PINK1 expr mod – changes PINK1 expression. Potency, µM (highest dose often 76.6 µM), usual class: activators. hit rate 0.2% among 410,000. PINK1 immunofluorescence, high-content cytometry, 24 h; active means well fitted activation curve with a large enough effect; inconclusive means small, poorly fitted or top-dose-only effect; cell line not stated here; further: nearly all actives have a fitted effect of over 65% in size
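Stable cell line treated 24 h with compounds at 5 concentrations (CCCP controls), then fixed and immunostained for PINK1 plus nuclear and cell stains; PINK1 immunofluorescence quantified by laser-scanning microplate cytometry.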
TCR act – activators of T cell receptors; primary human leukocytes, anti-CD3, IL-2 HTRF, 48 h; Potency, µM (titrated, usually from 9.22 µM), usual class: activators; 330,000 tested, under 10 active; AID 504894
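Activity was scored as IL-2 release from primary human leukocytes given only a TCR signal (a-CD3 beads) plus compound for 48 hr. Detection used a two-antibody HTRF format read at 665nm.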
Hits are given with their value; . = inactive; ? = inconclusive; / = not tested or not shown. Unless noted, the call rests on the fitted dose curve; in most records, active means well fitted curve in the direction sought with a large enough effect; inconclusive means small, poorly fitted or top-dose-only effect, or another doubt; inactive means no such curve, though single readings can be large; an effect the other way counts as inactive or inconclusive.

SMILES | Akt phos inh | BRCA1 expr up | PINK1 expr mod | TCR act
O=C(NCC1CC1)c1cccc2c(-c3ccc(F)c(F)c3)coc12 | . | 3.55µM | . | /
COCCn1c(=O)c(-c2cccc(C#N)c2)nc2cnc(Oc3ccccc3)nc21 | / | / | . | /
Cc1cc(NC(=O)CC2CCCC2)ccc1Br | . | 8.9µM | ? | .
CC(=O)N1CCN(c2nc3cc(C)ccc3cc2CN(C(=O)c2cccc3ccccc23)C2CC2)CC1 | / | / | . | /
O=C(Nc1ccccc1F)c1nc(SCc2ccccc2F)ncc1Cl | / | / | . | /
COc1ccc(N2CCN(c3cnc4ccccc4n3)CC2)cc1 | . | ? | . | .
COc1cccc(NC(=O)CSc2ncnc3c2cnn3Cc2ccccc2)c1 | . | . | . | .
Cc1nc2ccc(C(=O)N3CCOc4ccc(CN5CCOCC5)cc4C3)cc2nc1C | / | / | . | /
COCc1c(C(=O)OCC(=O)c2c(N)n(CC(C)C)c(=O)n(C)c2=O)oc2ccccc12 | -103% | . | . | .
CC(=O)Oc1ccc(C(=O)Nc2ccc(C3(C#N)CCCC3)cc2)cc1 | . | 10µM | . | /
Cc1cc(N/N=C/c2ccccc2)nc(N)n1 | . | 12.6µM | . | .
COc1ccc(NC(=O)CSc2nc3ccccc3cc2Cc2ccccc2)cc1 | . | . | 11.2µM | /
CC(NC(=O)c1cccnc1)c1nnc2n1CCN(Cc1ccc(-c3ccccc3Cl)o1)CC2 (centres undefined) | / | / | . | /
COc1ccc(CCNC(=O)c2cnn(-c3nccc(-c4cccs4)n3)c2C)cc1OC | / | / | . | /
CNc1nnc(-c2cc3cc(Cl)ccc3oc2=O)s1 | . | 10µM | . | .
Cc1cccc(NC(=O)c2oc3ccccc3c2NC(=O)Cc2coc3c(C)c(C)ccc23)c1 | / | / | . | /
CNc1nc(C)c(C(=O)OCc2ccccc2)s1 | . | 11.2µM | . | .
CSc1nc2ccc(NC(=O)c3cccs3)cc2s1 | . | 4.5µM | . | .
Cc1cccnc1NC(=S)NC(=O)c1oc2ccccc2c1C | . | 2.82µM | . | .
Cc1nccn1CC(O)Cn1c2ccccc2c2ccccc21 (centres undefined) | -101% | . | . | .
CC(C)c1ccc(NC(=O)COc2ccccc2)cc1 | . | ? | . | /
COc1cccc2ccc(CN3CCC4(CC3)c3ccccc3[C@@H](NC(=O)c3ccccc3)[C@@H]4O)nc12 | / | / | . | /
COc1ccccc1CN1CCCC(n2cc(C(=O)N3CCCCC3)nn2)C1 (centres undefined) | / | / | . | /
O=C(NCCc1cccnc1)c1cnn(-c2ncc3c(n2)-c2ccccc2CC3)c1C1CC1 | / | / | . | /
O=C(NC(=S)Nc1cccc2[nH]ncc12)c1ccccc1 | . | 10µM | . | .
SMILES | Akt phos inh | BRCA1 expr up | PINK1 expr mod | TCR act
Cn1cccc1C(=O)OCC(=O)Nc1ccc2c(c1)OCCO2 | . | 2µM | . | .
COc1ccc(C(=O)c2ccsc2N)cc1 | . | 11.2µM | . | .
Cc1c(/C=N/NC(=O)c2ccccc2O)c2ccccn2c1C(=O)c1ccc(F)cc1 | . | . | 28µM | .
Cc1cc(C(C)(C)C)cc(C)c1C[n+]1ccc2ccccc2c1 | . | . | 44.7µM | .
O=C(CCc1ccccc1)Nc1ccc(N2CCCCC2)cc1 | . | 11.2µM | . | .
O=C(Nc1ccc2c(c1)OCCO2)c1ccco1 | . | . | 11µM | /
O=C(CSc1ncn(-c2ccccc2)n1)Nc1nc2c(s1)CCCC2 | . | . | ? | /
O=C(CC1CCCC1)Nc1ccc2c(c1)CCC2 | . | 10µM | . | .
CCCCc1ccc(NC(=O)C2CCCO2)cc1 (centres undefined) | . | 1.4µM | . | .
O=C(/C=C/c1ccc(Br)cc1)NCc1cccs1 | . | . | . | .
O=C(Nc1nccs1)c1ccc(-c2ccc([N+](=O)[O-])cc2)o1 | . | 3.2µM | 35µM | .
COc1ccc(-c2nnc(-c3ccc(F)cc3)o2)cc1 | . | ? | . | .
O=[N+]([O-])c1ccc2oc(/C=C/c3ccc(O)cc3)nc2c1 | . | 10µM | . | /
Cc1ccccc1CS(=O)(=O)Cc1ccc(C(=O)NCc2ccccn2)o1 | . | . | . | .
O=C(N/N=C/c1cc2c(cc1Br)OCO2)c1ccccn1 | . | 7.9µM | . | .
Cc1ccc(S(=O)(=O)N2CCN(c3nc(-n4ccnn4)nc4ccccc34)CC2)cc1 | / | . | . | /
CC(=O)n1nc(-c2ccco2)nc1SCc1ccccc1 | . | 11µM | . | .
Cc1ccc(SCC(=O)Nc2ccc(-c3nc4ccccc4[nH]3)cc2)cc1 | . | 3.55µM | ? | .
COc1ccc(/C=N/NC(=O)CC(=O)N/N=C/c2ccc(OC)cc2)cc1 | . | . | . | .
O=C1OC(c2ccccc2)=N/C1=C\N1CCCCC1 | . | 7.94µM | / | .
COc1ccccc1N1CCN(c2nc(CNC(=O)C3CCOC(C)(C)C3)nc3ccccc23)CC1 (centres undefined) | / | / | . | /
CCOc1ccc(NC(=O)c2ccc3nccnc3c2)cc1 | . | . | . | .
O=C(Nc1ccc(O)cc1)c1ccc(NC(=O)c2cccs2)cc1 | . | 4µM | . | .
Cc1cccc(C)c1NC(=O)CSc1nnc(Cc2ccccc2)o1 | . | . | . | .
O=c1c2c3c(sc2nc2n1N=C(c1cccs1)CS2)CCCC3 | . | 1.26µM | . | .
SMILES | Akt phos inh | BRCA1 expr up | PINK1 expr mod | TCR act
Cc1cccc(N/C=C/c2onc(C)c2[N+](=O)[O-])c1 | . | 2.5µM | . | .
CCOCCn1c(COc2ccc(C)cc2)nc2ccccc21 | . | ? | . | .
Cc1ccc(C)c(Cn2nnc3c(=O)[nH]c(C4CCCN(C(=O)CC(C)C)C4)nc32)c1 (centres undefined) | . | . | . | .
O=[N+]([O-])c1cc(-c2nc(-c3ccccc3)no2)ccc1NCCc1ccccc1 | / | . | . | /
Cc1ccc(CNc2ncnc3sc(C(=O)N4CCCC(C(N)=O)C4)c(C)c23)o1 (centres undefined) | / | / | . | /
C=CCn1c(C)nc2c(sc3nc4c(cc32)COC(C)(C)C4)c1=O | . | 6.3µM | . | .
O=C(Nc1cccnc1)c1cc2c(ccc3ccccc32)o1 | . | 12.6µM | . | .
COc1cc2c(cc1NC(=O)CSc1ccc(C)cc1)oc1ccccc12 | . | . | . | .
O=C(Nc1cccc2ncccc12)c1ccc(F)cc1 | . | . | . | .
COCCn1c(COc2ccc(C)cc2)nc2ccccc21 | . | 11µM | . | .
O=C(NCc1ccccn1)c1ccc(CS(=O)(=O)Cc2ccc(Cl)cc2)o1 | -126.2% | . | . | .
Cc1ccc2c(c1)CN(CCNC(=O)c1cc3ccccc3oc1=O)CC(C)O2 (centres undefined) | / | / | . | /
CCNC(=O)c1c(O)c2ccccc2[nH]c1=O | . | . | . | .
